The whole screen tested about 340,000 compounds, of which about 1,700 (0.5%) were called active.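 Rule for the calls: active = compounds whose inhibition of the agonist-driven luminescence signal at 20 µM reaches about 50% (limit read from the data); inactive = the rest.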 The entries come from a sample that favours actives as a whole.

For the assay, the target named is C-C chemokine receptor type 6 (Homo sapiens) (UniProt P51684). Kind of assay: blockers of CCL20-driven beta-arrestin recruitment to CCR6 – cell-based, CHO-K1, luminescence, uHTS, primary screen (AID 493098).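 Note: cells stimulated with CCL20 at 14 nM final; plate controls were DMSO with CCL20 for no effect and DMSO without agonist for full effect.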 As to conditions: CHO-K1 CCR6 PathHunter beta-arrestin, CCL20-stimulated, at 20 µM, stronger effect = higher value.
Chain of C-C chemokine receptor type 6 (Homo sapiens) (P51684 whole entry, looked up): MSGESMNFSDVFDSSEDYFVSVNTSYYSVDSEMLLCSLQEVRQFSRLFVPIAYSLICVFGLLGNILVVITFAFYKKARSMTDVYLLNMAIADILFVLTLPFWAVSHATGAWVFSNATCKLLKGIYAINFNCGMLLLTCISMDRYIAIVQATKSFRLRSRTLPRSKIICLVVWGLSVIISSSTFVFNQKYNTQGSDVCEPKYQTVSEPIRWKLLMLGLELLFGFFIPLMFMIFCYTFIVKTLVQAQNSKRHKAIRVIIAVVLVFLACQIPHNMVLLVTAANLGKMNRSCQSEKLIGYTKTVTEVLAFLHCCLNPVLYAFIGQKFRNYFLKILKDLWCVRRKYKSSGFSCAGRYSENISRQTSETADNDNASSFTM
Regarding `CC(=O)OC1C2(CC3N4C(=O)C5(CO)SSC4(CC31O)C(=O)N5C)OC(C)C(C)(C)C2=O` (stereo not given), the inhibition is 111% (active). Take `CC(Cc1cccs1)NCc1ccc(Cl)cc1` (stereo not given): the inhibition is 13.3% (inactive). The same measure for `COC(=O)[C@@H]1C(OC(=O)c2ccccc2)CC2CCC1N2C` (stereo not given in full): 6.3% (inactive). As for `Cc1nn(-c2ccccc2)c(C)c1NC(=O)COC(=O)Cc1ccccc1`, the inhibition is -2.94% (inactive). For the compound `CCCOC(=O)C1C2c3ccccc3C(c3ccccc32)C1C(=O)O` (stereo not given), the inhibition was -3.33% (inactive).

The record behind these values is PubChem BioAssay AID493098 (Sanford-Burnham Center for Chemical Genomics, 2011).
